High-throughput results (PubChem)
MCF10A rerep – induces DNA re-replication in MCF 10a normal breast cells | Potency, µM (highest dose often 46.1 µM), most hits filed as activators | MCF 10A DNA re-replication, Hoechst nuclear intensity, 48 h | 2.9% of 350,000 active | AID 624296; note: nearly all actives have a fitted effect of over 50% in size
KB-3-1 tox – KB-3-1 parental cell cytotoxicity. KB-3-1 viability, CellTiter-Glo ATP luminescence, 72 h. Potency, µM (series often up to 46.1 µM), actives largely listed as cytotoxic. 1.4% of 400,000 active. AID 1347075; note: nearly all actives have a fitted effect of over 60% in size
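Luminescent ATP read-out (CellTiter-Glo) measures survival of drug-naive KB-3-1 cells after 72 h compound exposure at 37 °C. Titration series was screened from lowest to highest concentration, with DMSO vehicle plates as background controls.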
SW480 rerep – induces DNA re-replication in SW480 colon adenocarcinoma cells; AID 624297; SW480 DNA re-replication, Hoechst DNA content imaging, 48 h; Potency, µM (titrated, usually from 46.1 µM), actives largely listed as activators; 1.8% of 340,000 active; note: nearly all actives have a fitted effect of over 55% in size
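250 cells/well; 23 nL cpd via pin tool; 48 hr, 37 C, 5% CO2; Hoechst 40 min; imager read of total nuclear intensity, ex 405/em 500-530 nm.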
KB-V1 cytotox – KB-V1 MDR subline cytotoxicity; 3.4% of 400,000 active; AID 1347076; KB-V1 MDR cells viability, CellTiter-Glo, 72 h; Potency, µM (top dose mostly 46.1 µM), most hits filed as cytotoxic; note: nearly all actives have a fitted effect of over 60% in size
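Drug-selected KB-V1 cells, grown in DMEM lacking phenol red with 10% FBS, receive compound titrations; after three days at 37 degrees C, surviving cell ATP is quantified by CellTiter-Glo luminescence and responses normalized and curve-fitted.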
HT1080NT lethal – kills 2HG-producing HT-1080-NT fibrosarcoma cells; HT-1080-NT fibrosarcoma viability, CellTiter-Glo ATP luminescence, 48 h; Potency, µM (doses to about 46.1 µM), hits mostly cytotoxic; 1.6% of 360,000 active; AID 686970;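 note: NT is the 2HG producing partner of a matched IDH1 knockdown line; nearly all actives have a fitted effect of over 55% in size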
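Compounds were tested in concentration-response format on HT-1080-NT cells for 48 hours at 37 degrees C. Cell viability came from CellTiter-Glo luminescence; curves were classified by r2, response magnitude and activity.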
HT1080 IDH1KD tx – kills HT-1080 cells with IDH1 knockdown. 2% of 360,000 active. HT-1080 IDH1 knockdown viability, ATP luminescence, 48 h. Potency, µM (highest dose often 46.1 µM), hits mostly cytotoxic. AID 686971
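Viability of IDH1-knockdown HT-1080 fibrosarcoma cells was assessed by CellTiter-Glo after 48 h at 37 °C with titrated compound; concentration-effect curves were classified by fit quality and response size.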
Large screens that a line does not name were inactive. Only some compounds are listed: those with a hit (about 8% of all), similar ones and a draw of the others. Calls come from the whole dose curve; as a rule, active = well fitted curve in the direction sought with a large enough effect; inconclusive = small, poorly fitted or top-dose-only effect, or another doubt; inactive = no such curve, though single readings can be large; an effect the other way counts as inactive or inconclusive.

COc1cc(/C=C/C(=O)c2ccc3c(c2)OCO3)cc(Cl)c1O	MCF10A rerep 9.2µM, SW480 rerep inconclusive, HT1080NT lethal inconclusive, HT1080 IDH1KD tx 23.1µM
O=C1NC(=Nc2ccc(O)cc2)S/C1=C/c1ccco1	MCF10A rerep 4.6µM, KB-3-1 tox inconclusive, SW480 rerep 2.9µM, KB-V1 cytotox 8.2µM, HT1080NT lethal inconclusive, HT1080 IDH1KD tx inconclusive
CCc1ccc(CNC(=O)c2ccc3c(c2)nc2n3CCOC2)cc1	none (no result: MCF10A rerep, SW480 rerep, HT1080NT lethal, HT1080 IDH1KD tx)
COc1ccc(/C=C/C(=O)c2ccc(Cl)s2)cc1O	MCF10A rerep inconclusive, KB-3-1 tox inconclusive, SW480 rerep inconclusive, KB-V1 cytotox inconclusive
Nc1nc(-c2ccccc2)cn1N	none
CN(C)c1ncnc2c1ncn2C1OC(CO)C(O)C1O (stereo not drawn)	MCF10A rerep inconclusive, KB-3-1 tox 8.2µM, SW480 rerep 7.3µM, KB-V1 cytotox inconclusive, HT1080NT lethal 13µM, HT1080 IDH1KD tx 13µM
CCOC(=O)C1=C(CC)OC(N)=C(C#N)C1c1cccs1 (stereo not drawn)	HT1080NT lethal inconclusive, HT1080 IDH1KD tx 22µM
C[N+]1(CC(=O)c2ccc(I)cc2)CCOCC1	none (no result: MCF10A rerep, SW480 rerep, HT1080NT lethal, HT1080 IDH1KD tx)
Cc1ccc(N=C2NC(=O)/C(=C/c3cccn3C)S2)c(C)c1	KB-V1 cytotox 23µM
O=S(=O)(c1ccccc1F)N1CCN(Cc2cc3c(cc2Br)OCCO3)CC1	MCF10A rerep inconclusive, KB-V1 cytotox 21µM
Cc1ccc(C)c(NC(=O)CSc2nc(C)cs2)c1	none
COC(=O)c1sccc1-c1ccc(C(=O)Nc2cccnc2)o1	MCF10A rerep inconclusive, KB-V1 cytotox 5.8µM
Cc1ccc(S(=O)(=O)n2ccc3c(OCCOCCNCc4ccc(F)cc4)cccc32)cc1	MCF10A rerep inconclusive, KB-3-1 tox inconclusive, KB-V1 cytotox inconclusive, HT1080NT lethal 16µM, HT1080 IDH1KD tx 21µM
CCOC(=O)c1ccccc1NS(=O)(=O)c1c(-c2ccc(C)cc2)csc1C(=O)OC	KB-3-1 tox inconclusive (no result: MCF10A rerep, SW480 rerep, HT1080NT lethal, HT1080 IDH1KD tx)
COc1ccc(CC2(CO)CCN(Cc3ccc4c(c3)CCO4)CC2)cc1	MCF10A rerep inconclusive, KB-V1 cytotox inconclusive, HT1080NT lethal inconclusive, HT1080 IDH1KD tx 21µM
CCCn1c2ccccc2c2nc3ccccc3nc21	MCF10A rerep 22µM, SW480 rerep inconclusive
COc1ccc(-c2ccc(NC(=O)c3ccco3)cc2)nn1	KB-3-1 tox 10µM, SW480 rerep inconclusive, KB-V1 cytotox inconclusive, HT1080NT lethal 18µM, HT1080 IDH1KD tx 21µM
COc1ccc(-c2sc3ccccc3c2/C=C/c2ccncc2)cc1	MCF10A rerep 7.3µM, KB-3-1 tox inconclusive, HT1080NT lethal inconclusive, HT1080 IDH1KD tx inconclusive
O=C(Oc1cccc2ccccc12)c1ccccc1	none
CCOC(=O)C1=C(CC)OC(N)=C(C#N)C1c1ccsc1 (stereo not drawn)	SW480 rerep 0.26µM
COc1cccc(CN2C(=O)CN(C3CCCCC3)C(=O)C2c2ccc(OC)c(OC)c2)c1 (stereo not drawn)	none (no result: MCF10A rerep, SW480 rerep, HT1080NT lethal, HT1080 IDH1KD tx)
CC(C)c1ccc(C2(C)NC(=O)N(CC(=O)NCC3COc4ccccc4O3)C2=O)cc1 (stereo not drawn)	KB-V1 cytotox 16µM
COc1ccc(NC(=O)CSc2nc3nc(C)c(Cc4ccccc4Cl)c(C)n3n2)cc1OC	none (no result: MCF10A rerep, SW480 rerep, HT1080NT lethal, HT1080 IDH1KD tx)
O=C(CSc1nnc2scc(-c3ccccc3)n12)N1CCN(Cc2ccccc2)CC1	KB-V1 cytotox 5.8µM
COc1ccc(C(=O)NCC(C)(C)SCc2c(C)cc(C)cc2C)cc1	KB-V1 cytotox 18µM, HT1080NT lethal inconclusive
CC1CCCCN1C(=O)c1ccc2c(c1)N(Cc1ccc(Cl)cc1)C(=O)c1ccccc1S2=O (stereo not drawn)	KB-3-1 tox inconclusive (no result: MCF10A rerep, SW480 rerep, HT1080NT lethal, HT1080 IDH1KD tx)
CC1Cn2c(C(=O)NCc3ccccc3Cl)cc3cccc(c32)S1 (stereo not drawn)	none (no result: MCF10A rerep, SW480 rerep, HT1080NT lethal, HT1080 IDH1KD tx)
Cc1cc(F)ccc1NC(=O)CS(=O)(=O)c1cccc2nsnc12	none (no result: MCF10A rerep, SW480 rerep, HT1080NT lethal, HT1080 IDH1KD tx)
O=S(=O)(c1ccc(S(=O)(=O)N2CCC3(CC2)OCCO3)cc1)N1CCCC1	none
CCCCn1c2ccc(F)cc2c2nnc(SCCN3CCCCC3)nc21	KB-3-1 tox inconclusive
Cc1cc(=O)oc2cc(OC(C)C(=O)Nc3ccc(C(N)=O)cc3)ccc12 (stereo not drawn)	none
Cc1ccccc1C(=O)Oc1cc(-c2ccc3c(c2)OCO3)cc(=O)c2c(C)oc(C)c12	none (no result: MCF10A rerep, SW480 rerep, HT1080NT lethal, HT1080 IDH1KD tx)
COc1ccc(C[C@H](N)C(=O)N[C@H]2[C@@H](O)[C@H](n3cnc4c(N(C)C)ncnc43)O[C@@H]2CO)cc1	MCF10A rerep inconclusive, KB-3-1 tox 0.41µM, SW480 rerep inconclusive
COc1ccc(NC(=O)c2ccc(OC(=S)N(C)c3ccc(OC)cc3)cc2)cc1	none
Cc1ccc(S(=O)(=O)N2CCCN(C)c3nc4ccccc4nc32)cc1	MCF10A rerep 23µM, SW480 rerep inconclusive, KB-V1 cytotox 16µM
COc1ccc(/C=C2\SC(=O)N(CC(=O)Nc3cccc(C)c3)C2=O)cc1O	MCF10A rerep 21µM, SW480 rerep inconclusive, HT1080NT lethal inconclusive, HT1080 IDH1KD tx inconclusive
COc1ccc(-c2nnnn2-c2ccccc2OC)cc1	MCF10A rerep inconclusive, KB-3-1 tox inconclusive, SW480 rerep inconclusive, KB-V1 cytotox 13µM, HT1080NT lethal inconclusive, HT1080 IDH1KD tx inconclusive
COc1ccc(NC(=O)Cn2nnc(-c3ccccc3NC(=O)c3ccco3)n2)cc1	MCF10A rerep 10µM, KB-3-1 tox 4.1µM, SW480 rerep inconclusive, KB-V1 cytotox inconclusive, HT1080NT lethal inconclusive, HT1080 IDH1KD tx inconclusive
Cc1ccc(C(=O)c2oc3ccccc3c2NC(=O)Cc2coc3c(C)c(C)ccc23)cc1	KB-V1 cytotox inconclusive (no result: MCF10A rerep, SW480 rerep, HT1080NT lethal, HT1080 IDH1KD tx)
Cc1cccc(NCc2ccccc2O)c1C	none
